Source: publication PMC7819943, “Rice protein-binding microarrays: a tool to detect cis-acting elements near promoter regions in rice”
Whole data set: some 68,000 sequences, median “fluorescence intensity (a.u.)” near 9,100, cut for the highest 2% near 16,000. The list comes from a sample in which the highest values are over-represented; it also holds similar and randomly drawn sequences.

target: OsWRKY34 (Oryza sativa, UniProt Q0JBA9 1-250); assay: protein-binding microarray (RPBM); PBS, 2% BSA, 51.3 ng/ul salmon testes DNA, 50 uM zinc acetate, 200 nM TF, 25 C, 1 h; high values mean tight binding; settings: protein: recombinant; tags: N-terminal polyhistidine and DsRed monomer fusion (pET32a); label: CyDye5-dUTP incorporated in the synthesized complementary strand; 3' TTTTT single-stranded linker to array surface; dsDNA, one strand shown
Procedure, shortened: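 Transcription factors were each fused at the N-terminus to a polyhistidine tag plus DsRed and expressed in E. coli BL21-CodonPlus before Ni–NTA purification. Binding to a double-stranded custom Agilent array was carried out with 200 nM protein at 25 °C for 1 h in PBS, 2% BSA, salmon testes DNA and 50 µM zinc acetate. The binding signal is per-feature fluorescence intensity, in arbitrary units, on an Axon 4000B scanner.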

OsWRKY34, sequence (Q0JBA9 entry or part of it): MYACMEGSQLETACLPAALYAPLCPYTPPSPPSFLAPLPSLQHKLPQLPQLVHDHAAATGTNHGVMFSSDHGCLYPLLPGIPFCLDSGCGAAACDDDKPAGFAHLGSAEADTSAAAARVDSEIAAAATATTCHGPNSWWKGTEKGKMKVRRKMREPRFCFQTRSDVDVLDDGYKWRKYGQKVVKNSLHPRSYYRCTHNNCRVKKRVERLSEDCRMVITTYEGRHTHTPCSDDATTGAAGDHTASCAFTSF

Sequence | binding signal
CTTTTTTTTGGTTTGCCGTGTGGTGGGTTTCGGGTCCGCGCGGAGTCACCTAGTGCAG | 14500 fluorescence intensity (a.u.)
TTCGAGCACATCTACTTCGCGCTCCCAAACTCCGTGGTGTCGGAGTCACCTAGTGCAG | 8080 fluorescence intensity (a.u.)
CCCGTGTCTTCCCAACCACGTTGACCACGACTTTTTCGTTCGGAGTCACCTAGTGCAG | 9480 fluorescence intensity (a.u.)
AATGAAAAATGGGGATGGGATTGGGATTGAGAAATGAATGCGGAGTCACCTAGTGCAG | 9280 fluorescence intensity (a.u.)
TATTCCCAGCTGGTAACTCTATCCATTGACGGCTGTGTTTCGGAGTCACCTAGTGCAG | 9650 fluorescence intensity (a.u.)
GGTTAGGTTTTTTTATAGAGGGAGTAGTATGCAATTATTTCGGAGTCACCTAGTGCAG | 9450 fluorescence intensity (a.u.)
GCTATACATCTTTCCACTACTTCTCCTCAGCTCGCTTTCCCGGAGTCACCTAGTGCAG | 8130 fluorescence intensity (a.u.)
ATATCTACTCCCGGTTTCTGCTGGATTCCTTCCTTTTTCTCGGAGTCACCTAGTGCAG | 17500 fluorescence intensity (a.u.)
TAATAAGTGAGACCAAATATTGATTGTGTAGTATATATTTCGGAGTCACCTAGTGCAG | 8670 fluorescence intensity (a.u.)
CTTATTTCTTTTCCAGTTAGGCATATATTATCTGTTTTCTCGGAGTCACCTAGTGCAG | 8700 fluorescence intensity (a.u.)
ATTGGATGTTAAGTTGTGTTTTTGCTGTTTCATGGTTTTACGGAGTCACCTAGTGCAG | 11400 fluorescence intensity (a.u.)
TTGCTGTCTTGCGTGTTCATGCTGCCCCGCGGGCGTTGAGCGGAGTCACCTAGTGCAG | 9010 fluorescence intensity (a.u.)
TGTTCTGCCAGCCAATCCAGATCGCCCTCGTATGCACGCTCGGAGTCACCTAGTGCAG | 8890 fluorescence intensity (a.u.)
CGATCTCTCTCTCTCACACACCCGCCTCACCCTCACCGCCCGGAGTCACCTAGTGCAG | 10800 fluorescence intensity (a.u.)
GCCACAGCTCTTGATTTCTCGCTGGATCCTGGTTTTCACCCGGAGTCACCTAGTGCAG | 8430 fluorescence intensity (a.u.)
ATCATTTGTCTCGCGACGAAAACTTGCGTTGACCACCCACCGGAGTCACCTAGTGCAG | 17500 fluorescence intensity (a.u.)
CTATCGATATAATCTCTAAGTGAGTTTTTTGTATTTTTTTCGGAGTCACCTAGTGCAG | 8020 fluorescence intensity (a.u.)
ATGGTGGTTCTAATTCTGTTGGTTGACTGCTCTCTGAAATCGGAGTCACCTAGTGCAG | 13300 fluorescence intensity (a.u.)
TCCATCCCGGCCCGGCACTGCACACACGCGCGTAGTACCACGGAGTCACCTAGTGCAG | 8130 fluorescence intensity (a.u.)
TCTTTGTTATAATTATGGGGTTGGTTTTATTCGTTTTCGACGGAGTCACCTAGTGCAG | 21900 fluorescence intensity (a.u.)
TTTGGTCAAACTTAAAAAAGTTTGACTACAACTAAATTCACGGAGTCACCTAGTGCAG | 8740 fluorescence intensity (a.u.)

Sequence | binding signal
AATTTATGGAGATCATTTTTTTTCTGTTTCAAAGGAAAAACGGAGTCACCTAGTGCAG | 19200 fluorescence intensity (a.u.)
GCAGGCGGAGGCGGAGGCGGAGGCGGAGGCGGCGGCGGCGCGGAGTCACCTAGTGCAG | 8950 fluorescence intensity (a.u.)
CCGTTTCAAAATGTTTGACACCGTTGACTTTTTAGTACGTCGGAGTCACCTAGTGCAG | 21100 fluorescence intensity (a.u.)
ACGTGTCACCTTCTTATTCGCTGGGTTTTTTCTGGTGGGTCGGAGTCACCTAGTGCAG | 8770 fluorescence intensity (a.u.)
TTACACGCCTAATCATCGAAAACCTAATCTTATGCTTTCTCGGAGTCACCTAGTGCAG | 8790 fluorescence intensity (a.u.)
TACCCTTTTTTTGGGTAGGGTGGGTTGGATTTATTTATTTCGGAGTCACCTAGTGCAG | 12300 fluorescence intensity (a.u.)
TCTTAGTATCCTTGGTTGTTGGATTTTTAGTTTGCTTTATCGGAGTCACCTAGTGCAG | 9350 fluorescence intensity (a.u.)
TAAAACGAATGGTCAAACGTTGGTCGAAAAGTCAACGGCGCGGAGTCACCTAGTGCAG | 14400 fluorescence intensity (a.u.)
ATACTCCCTTCGTTTCGAAATGTTTGACGCCGTTGACTTTCGGAGTCACCTAGTGCAG | 14300 fluorescence intensity (a.u.)
AGGAGGGGAGGCGCGGCGGAGGAGAAGAGGTGGGGATGGACGGAGTCACCTAGTGCAG | 10000 fluorescence intensity (a.u.)
GGTGCTCCGCCTCCCGGGGCAGGGTTTCAAGAGGGTGGGTCGGAGTCACCTAGTGCAG | 10700 fluorescence intensity (a.u.)
GCCAGACCGCCACCGTCCGTTTCCACAACCGTGCCAGTGCCGGAGTCACCTAGTGCAG | 10700 fluorescence intensity (a.u.)
AAACGCTGTGGTGGGTGGTGGTGCGGATGGGGAGGTGTGGCGGAGTCACCTAGTGCAG | 14100 fluorescence intensity (a.u.)
TTTTTTTTTCTTTTGGGGCGGAAGGAGTAGTATGGAGTTTCGGAGTCACCTAGTGCAG | 12300 fluorescence intensity (a.u.)
ATCCCCATTTTTTTCCCAAGTGGTACACTGAAATTTTTTTCGGAGTCACCTAGTGCAG | 8100 fluorescence intensity (a.u.)
TGGGGTTGAGGGAGGGTGCCGCGGGTGGCTGGCGGAGGACCGGAGTCACCTAGTGCAG | 10600 fluorescence intensity (a.u.)
AGGCGAGCGAGACGGCGGCGGGCGGGCGGGGCGGGCGACGCGGAGTCACCTAGTGCAG | 14800 fluorescence intensity (a.u.)
GGGAGATTTGTTGCAACGGAGGGCATTGAGTGGTGGGGACCGGAGTCACCTAGTGCAG | 8570 fluorescence intensity (a.u.)
CTCTCTTGCCTCTCCTGTCTCTTTCTCGGATTTTTCTCATCGGAGTCACCTAGTGCAG | 9020 fluorescence intensity (a.u.)
CACTCTGCCTCACCTCACCTCACCTCACGTCCTCACCTCCCGGAGTCACCTAGTGCAG | 10300 fluorescence intensity (a.u.)
TTAACCACAGTGCCGTTCTCTAGCCACCATCTCAGCAGCACGGAGTCACCTAGTGCAG | 8220 fluorescence intensity (a.u.)

Sequence | binding signal
CTCTAATTTTCTTTGCGTGTTCCATCATCAATATGGTATTCGGAGTCACCTAGTGCAG | 10700 fluorescence intensity (a.u.)
GATGCATTTTTGTCTGGGCGTTGTCCTTGTGGAAGCATCTCGGAGTCACCTAGTGCAG | 10000 fluorescence intensity (a.u.)
GCGAACCGCGAATACAATAGCCGGCGCCCCGCGCGTACACCGGAGTCACCTAGTGCAG | 8070 fluorescence intensity (a.u.)
CAAATTTGGTATTTCTCTCTGCTCACTCCATCCCTCAACTCGGAGTCACCTAGTGCAG | 8830 fluorescence intensity (a.u.)
GGGGTTAGTTGTCCGTTTTGCATAGTTGGGGATAAAAAATCGGAGTCACCTAGTGCAG | 18500 fluorescence intensity (a.u.)
GTGGGATTCGCCTGCTTGCTTGCTGGGGCCTTGGGAAATGCGGAGTCACCTAGTGCAG | 8230 fluorescence intensity (a.u.)
TCCACTATGGCCATCCTGATATCTTTGATCGTCTTTTCCACGGAGTCACCTAGTGCAG | 17500 fluorescence intensity (a.u.)
CCCAAATCCATCCAGCCCGTCGCCGCCCGCCGCCCGCCGCCGGAGTCACCTAGTGCAG | 8860 fluorescence intensity (a.u.)
CCCTTTCACATGTCACCTCTGACCCACAAACAAACCCTTTCGGAGTCACCTAGTGCAG | 8210 fluorescence intensity (a.u.)
GTGTGTTGTTGTTCTTGTTTTGGTTCTTTTCTAGTAGTATCGGAGTCACCTAGTGCAG | 8750 fluorescence intensity (a.u.)
GCCGTTGACTTTTTATCCAACGTTTGATCATTCGTCTTATCGGAGTCACCTAGTGCAG | 40800 fluorescence intensity (a.u.)
GCAACTGTGTTTTCAATTCTGCAAATGCTATTCTCTGTTACGGAGTCACCTAGTGCAG | 11800 fluorescence intensity (a.u.)
ATACTGAGAAAGTGCCAAGTTTTTGTCTGCTTCATGTAACCGGAGTCACCTAGTGCAG | 8110 fluorescence intensity (a.u.)
CACAGATCATTACACACTGTTTGAGCATCTCTCTATTCCTCGGAGTCACCTAGTGCAG | 8320 fluorescence intensity (a.u.)
TTAGTGATTTCTTGTCTCCTGATCATCTGTAGTCTGTAGACGGAGTCACCTAGTGCAG | 8160 fluorescence intensity (a.u.)
TTGCAGCTGTCCTCTCTACCTTAACCCTTTGACCAGTGCTCGGAGTCACCTAGTGCAG | 9130 fluorescence intensity (a.u.)
TGCAGTGCGGCGTCACCTATCTCGTGGGCGCTTTCTTAGACGGAGTCACCTAGTGCAG | 9080 fluorescence intensity (a.u.)
TCTGTATATAAGGCCTGATTTAGTTCCCAAATTTTTTTTCCGGAGTCACCTAGTGCAG | 8100 fluorescence intensity (a.u.)
CACACACACTCCACTACTCCACTGCACTGCAGTCTCTCTCCGGAGTCACCTAGTGCAG | 10100 fluorescence intensity (a.u.)
TGGAGGTGGTGGTGGGAGGAAGGGGAGGAGGAGGCGCGGCCGGAGTCACCTAGTGCAG | 15100 fluorescence intensity (a.u.)
TCCTTAGCTTCCTTCTGTCGACTTGTCTATTCTTTTTTTCCGGAGTCACCTAGTGCAG | 17700 fluorescence intensity (a.u.)

Sequence | binding signal
AAGGGTTATCGACCTACGCCTGCTGGCCCTTTTCGGCTTTCGGAGTCACCTAGTGCAG | 9300 fluorescence intensity (a.u.)
TTCCACAGAGTCAAGTCCACAGAACGTATGCTCCATGTTCCGGAGTCACCTAGTGCAG | 8160 fluorescence intensity (a.u.)
GAGCACATACTTTGGTCATTAATGGTGATTATAATGATATCGGAGTCACCTAGTGCAG | 8820 fluorescence intensity (a.u.)
TTTAAAACTAGGACCTGAGTAAATATTTTTCTTGAGTTTTCGGAGTCACCTAGTGCAG | 8040 fluorescence intensity (a.u.)
CCCGTTGACCCAAATTTTCGTTCTCCTCACCGAGTATAGTCGGAGTCACCTAGTGCAG | 17200 fluorescence intensity (a.u.)
TCTCCTCTCTCTCTCTTCTTCCCGGGGAGGCGGGGAGCGGCGGAGTCACCTAGTGCAG | 11700 fluorescence intensity (a.u.)
CCACCTCGTTTTATGTAAAACACTTAATCTTCAACTTCAGCGGAGTCACCTAGTGCAG | 8860 fluorescence intensity (a.u.)
CCACTTTAGATCCCAAATTATATATGGTCGAGTTCTTTTCCGGAGTCACCTAGTGCAG | 9470 fluorescence intensity (a.u.)
CATTATTAAAATATATATGTGTTACATTCGGTATTATATTCGGAGTCACCTAGTGCAG | 8650 fluorescence intensity (a.u.)
CACACACTCTCCGGTTTTTTTTTCCTTTTCATTTTTTTCTCGGAGTCACCTAGTGCAG | 28000 fluorescence intensity (a.u.)
GCTGTGGCGGAGGTGGGGAGGTGGAGGTGGAGGGGAGATGCGGAGTCACCTAGTGCAG | 24600 fluorescence intensity (a.u.)
CTGTATTATGGTGCTTTCACATTTTTTTTCTAGTCTGCCACGGAGTCACCTAGTGCAG | 8370 fluorescence intensity (a.u.)
ACACTCTCGCCGTCGCCGCCTCCTCGCCTCCGCTTACTCCCGGAGTCACCTAGTGCAG | 16700 fluorescence intensity (a.u.)
CTTCTTCGGATCACTCGGTTGGTTTCTTGGTTTCTTGGTTCGGAGTCACCTAGTGCAG | 13000 fluorescence intensity (a.u.)
TTTTCAATTTTCTGGTTGAGTAGGGGTTCGGAATTTTCTTCGGAGTCACCTAGTGCAG | 10600 fluorescence intensity (a.u.)
GCCTTCACAAAATCACAAGCGAATGATTTTACTGCCTTGCCGGAGTCACCTAGTGCAG | 9190 fluorescence intensity (a.u.)
CAGTGGAGGGTTGGATCGGTGTGTAGGGGCTTAAGTGCAACGGAGTCACCTAGTGCAG | 9610 fluorescence intensity (a.u.)
GGCGTGTTGTGTTCGGGTGGGTGCTGCGCAGGCTGCTGTACGGAGTCACCTAGTGCAG | 17300 fluorescence intensity (a.u.)
GCGGGCAGTGGGCGCGAGATCTCATCCGAGTGGGTGGGCGCGGAGTCACCTAGTGCAG | 8060 fluorescence intensity (a.u.)
GGCTTTAATTGATCACTATGAATACTTGGCTTGTTGTCATCGGAGTCACCTAGTGCAG | 9040 fluorescence intensity (a.u.)
CCTGCCATGTCATGTTTGTACCTAGATACCAGGTATGACGCGGAGTCACCTAGTGCAG | 8960 fluorescence intensity (a.u.)
